Measurements: the supplement of paper PMC10849652
Targets with a hit are over-represented here; the source holds about 7,900 in all. About 0.6% of all pairs of compound and target were hits. Values without a mark were called inactive.

Tests used:
Experiment in all cases: log2 fold change, soluble protein after heating vs DMSO (PISA); higher = thermal stabilisation; K562 cells, 10 uM, 30 min; active = over 0.2 and 3.5 SD of the protein, either way, in both replicates (recomputed)
[1] = target: AAGAB (UniProt Q6PD74)
Method in brief: (§1)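 Soluble protein was quantified by TMTpro 16plex LC-MS/MS after channel sums were equalised. It was obtained as the supernatant after 21,000xg for 90 min from pooled aliquots of K562 cells (2×10^6 cells/mL, 10 μM compound, 30 min) heated for 3 min across 48°C-58°C and extracted in PBS with 0.5% NP-40 at 4°C. Thermal stability values are relative to control samples and come from duplicates. They are given as log2 fold changes.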

[2] = target: AAK1 (UniProt A0A096LP25)
Method in brief: as §1

[3] = target: AAK1 (UniProt Q2M2I8)
Method in brief: as §1

Sequence of AAGAB (Q6PD74 whole entry, looked up): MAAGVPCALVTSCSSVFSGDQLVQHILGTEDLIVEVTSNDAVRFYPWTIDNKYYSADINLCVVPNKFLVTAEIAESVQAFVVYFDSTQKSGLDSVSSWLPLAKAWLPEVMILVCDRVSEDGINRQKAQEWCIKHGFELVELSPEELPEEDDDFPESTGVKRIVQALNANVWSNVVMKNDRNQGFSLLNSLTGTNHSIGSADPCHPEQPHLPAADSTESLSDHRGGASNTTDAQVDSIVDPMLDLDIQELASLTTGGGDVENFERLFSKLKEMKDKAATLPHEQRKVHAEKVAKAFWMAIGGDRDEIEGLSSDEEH
Sequence of AAK1 (UniProt Q2M2I8) (Q2M2I8 whole entry, looked up): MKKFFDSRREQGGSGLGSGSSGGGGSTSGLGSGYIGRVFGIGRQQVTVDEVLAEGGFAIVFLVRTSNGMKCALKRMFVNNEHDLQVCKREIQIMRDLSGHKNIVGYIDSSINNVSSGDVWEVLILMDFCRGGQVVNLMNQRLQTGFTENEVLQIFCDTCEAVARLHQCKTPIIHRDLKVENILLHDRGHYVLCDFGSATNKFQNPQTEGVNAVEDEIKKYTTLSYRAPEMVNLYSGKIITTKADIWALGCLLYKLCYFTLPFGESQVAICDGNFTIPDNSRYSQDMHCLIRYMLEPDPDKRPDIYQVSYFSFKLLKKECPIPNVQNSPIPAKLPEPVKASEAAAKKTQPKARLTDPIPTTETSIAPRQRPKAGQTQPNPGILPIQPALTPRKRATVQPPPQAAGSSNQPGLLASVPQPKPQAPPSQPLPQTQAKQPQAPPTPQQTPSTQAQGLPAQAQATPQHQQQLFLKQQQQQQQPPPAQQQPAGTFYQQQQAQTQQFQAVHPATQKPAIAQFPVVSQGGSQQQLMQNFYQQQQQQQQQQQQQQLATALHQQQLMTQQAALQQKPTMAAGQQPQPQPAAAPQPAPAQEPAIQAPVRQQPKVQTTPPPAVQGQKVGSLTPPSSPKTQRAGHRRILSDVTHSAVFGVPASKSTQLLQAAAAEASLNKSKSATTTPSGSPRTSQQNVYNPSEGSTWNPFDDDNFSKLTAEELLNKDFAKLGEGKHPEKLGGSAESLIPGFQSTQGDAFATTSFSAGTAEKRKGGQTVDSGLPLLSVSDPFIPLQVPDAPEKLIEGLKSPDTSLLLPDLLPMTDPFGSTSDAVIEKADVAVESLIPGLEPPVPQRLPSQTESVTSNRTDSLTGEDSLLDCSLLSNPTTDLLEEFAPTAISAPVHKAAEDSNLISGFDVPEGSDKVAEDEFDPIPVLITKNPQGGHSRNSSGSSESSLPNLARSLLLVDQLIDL

SMILES	log2 fold change [1]	log2 fold change [2]	log2 fold change [3]
C=CC(=O)N1CCC[C@@H](n2nc(-c3ccc(Oc4ccccc4)cc3)c3c(N)ncnc32)C1 [ibrutinib]	0.026	0.074	0.051
Cn1cc(-c2ccc3nnc(C(F)(F)c4ccc5ncccc5c4)n3n2)cn1	-0.121	-0.079	-0.086
CS(=O)(=O)CCNCc1ccc(-c2ccc3ncnc(Nc4ccc(OCc5cccc(F)c5)c(Cl)c4)c3c2)o1 [lapatinib]	-0.038		0.038
Cn1cncc1[C@@](N)(c1ccc(Cl)cc1)c1ccc2c(c1)c(-c1cccc(Cl)c1)cc(=O)n2C [tipifarnib]	-0.031		-0.057
C[C@@H]1COCCN1c1cc(C2(S(C)(=O)=O)CC2)nc(-c2cccc3[nH]ccc23)n1	-0.035	0.012	0.028
CCCS(=O)(=O)Nc1ccc(F)c(C(=O)c2c[nH]c3ncc(Cl)cc23)c1F	0.144		-0.028
NC1(c2ccc(-c3nc4ccn5c(=O)[nH]nc5c4cc3-c3ccccc3)cc2)CCC1	-0.174	0.048	-0.027
CC(C)(O)CC(=O)NCCn1ccc2ncnc(Nc3ccc(Oc4cccc(C(F)(F)F)c4)c(Cl)c3)c21	-0.146	-0.034	0
Cc1cc(Nc2cc(CN3CCOCC3)c3nc(C)c(Cc4ccc(Cl)cc4F)n3n2)n[nH]1 [gandotinib]	-0.026	0.103	0.091
CC1=C(C(=O)Nc2cc3cn[nH]c3cc2F)C(c2ccc(C(F)(F)F)cc2)CC(=O)N1 (stereo not drawn)	-0.004	-0.113	-0.055
NC1(Cc2ccc(Cl)cc2)CCN(c2ncnc3[nH]ccc23)CC1	0.054	0	-0.085
c1cn2cc(-c3ccc4cn[nH]c4c3)nc(Nc3ccc(N4CCOCC4)cc3)c2n1 [entospletinib]	0.116	0.224	0.132
CCn1c(C(=O)N(C2CC2)C2CC2)cc2c3c(ncn3C)c(Nc3cc(C)n(C)n3)nc21	0.073	-0.041	0.019
O=C(O)c1ccc2c(c1)nc(Nc1cccc(Cl)c1)c1ccncc12 [silmitasertib]	0.071	-0.072	0.153
O=C1NC(=O)C(c2cnc3ccccn23)=C1c1cn2c3c(cc(F)cc13)CN(C(=O)N1CCCCC1)CC2	-0.109	-0.159	0.238
Oc1cc(-c2nc(-c3ccccc3)[nH]c2-c2ccncc2)ccc1Cl	0.066	0.017	0.073
CCCCN(Cc1ccc(C(=O)NO)cc1)C(=O)Nc1ccccc1 [Nexturastat A]	0.109	0.068	-0.021

SMILES	log2 fold change [1]	log2 fold change [2]	log2 fold change [3]
CS(=O)(=O)N1CCN(Cc2cc3nc(-c4cccc5[nH]ncc45)nc(N4CCOCC4)c3s2)CC1 [pictilisib]	0.039	0.16	0.087
Nc1ccccc1NC(=O)c1ccc(CNC(=O)OCc2cccnc2)cc1 [entinostat]	0.004	-0.061	-0.015
CNC(=O)c1ccc(Nc2ncc(C(F)(F)F)c(NCc3nccnc3N(C)S(C)(=O)=O)n2)cc1 [defactinib]	-0.187	0.037	-0.106
Cc1nc(Nc2n[nH]c3c2CN(C(=O)N[C@H](CN(C)C)c2ccccc2)C3(C)C)c2sccc2n1	-0.109	0.104	0.158
Cc1ccc(NC(=O)c2ccc(CN3CC[C@H](N(C)C)C3)c(C(F)(F)F)c2)cc1Nc1nccc(-c2cncnc2)n1 [bafetinib]	-0.046	-0.058	-0.016
CCN(CCCOc1ccc2c(Nc3cc(CC(=O)Nc4cccc(F)c4)[nH]n3)ncnc2c1)CCOP(=O)(O)O [barasertib]	0.068	-0.004	-0.034
COc1cc2nc(-c3cc(F)ccc3O)nc(N[C@@H]3CNC[C@H]3C(C)(C)O)c2cc1OC	-0.064		0.024
CC[C@@H]1C(=O)N(C)c2cnc(Nc3ccc(C(=O)N[C@H]4CC[C@H](N5CCN(CC6CC6)CC5)CC4)cc3OC)nc2N1C(C)C [volasertib]	-0.551 (active)		0.121
Cc1ccc(NC(=O)c2cccc(C(C)(C)C#N)c2)cc1Nc1ccc2ncn(C)c(=O)c2c1	-0.153	-0.131	0.01
CNc1nc(-c2ccc3c(N)n[nH]c3c2)cc(N2C[C@@H](C(=O)NC3CCCCC3)CC[C@H]2C)n1	-0.084	0.244	0.252
Fc1ccc(Cl)cc1-c1nc(Nc2ccncc2)c2nccnc2n1	0.079	-0.027	0.019
NCC(=O)Nc1ccc(-n2nc(C(F)(F)F)cc2-c2ccc3c(ccc4ccccc43)c2)cc1	-0.011	-0.085	0.045
CS(=O)(=O)c1ccc(-c2cnc(N)c(C(=O)Nc3ccccc3)n2)cc1	0.097	0.138	0.043
C[C@@H](Oc1cc(-c2cnn(C3CCNCC3)c2)cnc1N)c1c(Cl)ccc(F)c1Cl [crizotinib]	-0.134	0.124	0.169
Cc1ccc(Sc2cncc3sc(C(N)=O)cc23)cc1	-0.012		0.032
CCn1cc(-c2ccnc3[nH]c(-c4cccc(CN(C)C)c4)cc23)c(-c2ccc(NC(=O)N(C)C)cc2)n1	-0.018	-0.031	-0.141
